Test results: PubChem BioAssay (NCI)
The panel holds about 83,000 compounds, 20% with a hit somewhere; the sample as a whole holds those more often.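 Values shown are percent growth following 48 h exposure of cells in 96-well plates to a single concentration of compound; below 10 was considered active.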 The source made the active and inactive calls.

The compounds below were run on NCI-H322M lung (assay: NCI-60 one-dose screen, 48 h (100 = growth as untreated, 0 = no growth, -100 = all killed)). Settings: 10 µM unless noted.
Protocol: Growth inhibition of the NCI-H322M human Non-Small Cell Lung tumor cell line is measured as a screen for anti-cancer activity. Cells are grown in 96 well plates and exposed to the test compound for 48 hours. Compounds are tested at a single concentration, which is 10^-5 M for most compounds. The reported endpoint is percent growth (GI% or GIPRCNT), where numbers from 0 - 100% represent growth inhibition, and numbers from -100% - 0 represent cell death. For example, a value of 40 represents 60% growth inhibition. A value of 0 means no net growth occurred over the course of the experiment. A value of -40 indicates 40% of cells at the beginning of the experiment died by the end of the experiment. A value of -100 means all cells are dead at the end of the experiment.
NCI-60 Human Tumor Cell Lines Screen was performed using the standard one-dose NCI protocol, which is described in more detail at https://dtp.cancer.gov/discovery_development/nci-60/default.htm.
Compounds with GIPRCNT values below 10 were considered active. Activity score was based on GIPRCNT using the following formula: […]
Score is 0 for GIPRCNT values of 100 or above, 50 for GIPRCNT values of 0, and 100 for GIPRCNT values of -100.

Row | SMILES | growth
1 | C=C1c2c(C)nn(-c3ccc(S(N)(=O)=O)cc3)c2N(C)C23CC1C1(C)c4c(C)nn(-c5ccc(S(N)(=O)=O)cc5)c4N(C)C(C)(CC12)C3 (stereo not given) | 75.7% (inactive)
2 | COc1cc(C(=O)/C=C/c2c(C(F)(F)F)nc3ccccn23)cc(OC)c1OC | 8.14% (active)
3 | Cc1ccc(S(=O)(=O)N(CC[C@@H]2C[C@H]2c2cc3ccccc3o2)C(=O)NC2CCCCC2)cc1 | 108% (inactive)
4 | COc1cc2oc(-c3cccc(C(=O)Nc4ccc(C#N)cc4)c3)cc(=O)c2c(O)c1OC | 72.7% (inactive)
5 | CCOC(=O)C1C(=O)C=C(c2cnccn2)CC1c1ccc(OC)c(OC)c1 (stereo not given) | 103% (inactive)
6 | Cc1cc(=O)c2cc3nc(-c4cccnc4)oc3c(Br)c2o1 | 109% (inactive)
7 | CCCCNCC(=O)Nc1ccc(C(=O)OCC)cc1 | 105% (inactive)
8 | CCCCCCN(CCCCCC)CC(O)c1cccc2ccc(Cl)cc12 (stereo not given) | 66.4% (inactive)
9 | Cc1cc(N(CCCNc2ccnc3cc(Cl)ccc23)Cc2ccccn2)nc(N2CCOCC2)n1 | 94.1% (inactive)
10 | O=C(O)CC1Sc2ccccc2NC1=O (stereo not given) | 104% (inactive)
11 | C[C@@H]1CC[C@@H]2[C@@H]1[C@H](OC(=O)c1ccc3ccccc3c1)[C@]1(C3CCCCC3)C[C@@H](OC(=O)CO)[C@@]2(C)O1 | 81.5% (inactive)
12 | Nc1c(C(=O)Nc2ccccc2)sc2nc3c(cc12)CCCCCC3 | 29.2% (inactive)
13 | COc1c(C)cnc(CSc2nc(-c3ccc(C)cc3)cn2-c2ccc(Cl)cc2)c1C | 80.9% (inactive)
14 | CC(=O)NCC(=O)Nc1ccc(-c2nnc3ccccn23)nc1.CC(=O)NCC(=O)Nc1ccc(-c2nnc3ccccn23)nc1.[Pt+2] | 112% (inactive)
15 | CS(=O)(=O)c1ccc(N/N=C/c2c(-c3ccc(S(C)(=O)=O)cc3)[nH]c3ccc(F)cc23)cc1 | 45% (inactive)
16 | CCc1cc(Cc2cc(CC)cc(C(C)(C)C)c2O)c(O)c(C(C)(C)C)c1 | 50% (inactive)
17 | CCCCCCNCc1cc(C(C)(C)C)cc(CNCCCCCC)c1O | -78.9% (active)
18 | O=C(/C=C/C12c3ccccc3C(c3ccccc31)C1C(=O)NC(=O)C12)c1ccc(Cl)cc1 (stereo not given) | 2.94% (active)
19 | COc1ccc(C2CC(c3ccc4ccccc4c3)=NN2c2nc(O)c(C3=c4cc(Cl)ccc4=NC3=O)s2)cc1 (stereo not given) | -29.7% (active)
20 | CN(C)c1ccc2cc(-c3ccccc3F)c(N)nc2c1 | 55.1% (inactive)

Row | SMILES | growth
21 | NS(=O)(=O)Oc1ccc(NC(=O)C23CC4CC(CC(C4)C2)C3)cc1Cl | 104% (inactive)
22 | NC(N)=N/N=C(/c1ccccc1)c1ccccc1F | 62% (inactive)
23 | C#C[C@]1(O)CC[C@H]2[C@@H]3CC=C4c5sc(N=C(N)N)nc5CC[C@]4(C)[C@H]3CC[C@@]21C | 27.9% (inactive)
24 | COc1ccc(/C(C)=C(\c2ccc(Cl)cc2)c2ccc(OCCN3CCCCC3)cc2)cc1F | 76.1% (inactive)
25 | COC1(CC[C@@H](C)COC2OC(CO)C(O)C(O)C2O)O[C@H]2C[C@H]3[C@@H]4CC=C5C[C@@H](OC6OC(CO)C(OC7OC(C)C(O)C(O)C7O)C(O)C6OC6OC(C)C(O)C(O)C6O)CC[C@]5(C)[C@H]4CC[C@]3(C)[C@H]2[C@@H]1C (stereo not given in full) | -85.2% (active)
26 | CCn1c(Sc2nnc(NC(=O)CCN3CCCC3)s2)nc2c1c(=O)n(C)c(=O)n2C | 105% (inactive)
27 | CCN1CCN(c2ccc(Nc3cc(-c4cccnc4Nc4c(Cl)c(OC)cc(OC)c4Cl)ncn3)cc2)CC1 | 68.7% (inactive)
28 | COc1ccc(-c2cc(-c3cc(OC)ccc3OC)[nH]c(=O)c2C#N)cc1 | 91.7% (inactive)
29 | CCn1c(Sc2nnc(NC(=O)CSC(=S)N3CCCCC3)s2)nc2c1c(=O)n(C)c(=O)n2C | 101% (inactive)
30 | Cc1c(C(=O)O)nnn1-c1nccs1 | 99.8% (inactive)
31 | C=C(C)[C@@H]1CC[C@]2(CN)CC[C@]3(C)[C@H](CC[C@@H]4[C@@]5(C)CCC(N)[C@@](C)(CO)[C@@H]5CC[C@]43C)[C@@H]12 (stereo not given in full) | 34.4% (inactive)
32 | COc1cc2c(=O)n(CCCn3ccnc3)c3c4cc5c(cc4ccc3c2cc1OC)OCO5 | 17.5% (inactive)
33 | Cc1ccc(-n2nnc(C3=NCCc4c3[nH]c3ccc(Cl)cc43)c2C)cc1 | 85% (inactive)
34 | COc1ccc(-n2sc(=O)n(Cc3ccc(COC(=O)C(C)c4ccc(CC(C)C)cc4)cc3)c2=O)cc1 (stereo not given) | 94.9% (inactive)
35 | CS(=O)(=O)c1ccc(-c2[nH]c3ccc(F)cc3c2/C=N/O)cc1 | 90.1% (inactive)
36 | CCCN1CCN(c2ccc3nc(-c4ccc5nc(-c6cc(OC)c(OC)c(OC)c6)[nH]c5c4)[nH]c3c2)CC1 | 94% (inactive)
37 | O=C1Nc2ccccc2/C1=N/N=C/c1ccsc1 | 100% (inactive)
38 | O=C1Nc2ccccc2/C1=N/N=C/c1ccc(OC2OC(CO)C(O)C(O)C2O)cc1 (stereo not given) | 105% (inactive)
39 | CCCCCCCC/C=C\CCCCCCCC(=O)Oc1cccc2cccnc12 | 97.6% (inactive)
40 | CCOC(=O)C(O)C(O)(c1ccccc1)c1ccccc1 (stereo not given) | 96.7% (inactive)
